Only some compounds are listed: those with a hit (about 1.3% of all), similar ones and a draw of the others.
Keap1-Nrf2 PPI = Keap1-Nrf2 protein-protein interaction inhibitors, primary screen, biochemical, fluorescence polarization, single point; Kelch-like ECH-associated protein 1 (Homo sapiens), Q14145; Keap1 Kelch-Nrf2 peptide fluorescence polarization, 1536-well; inhibition, % at 9.4 µM; 0.15% of 340,000 active; AID 504523, 2011; in the data active = inhibition above about 12%;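 note: human Keap1 Kelch domain with fluorescein labeled Nrf2 9mer peptide probe; 0% = neutral control wells and 100% = peptide positive control; higher means more block of Keap1 binding to Nrf2 peptide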
Target sequence (Q14145 whole entry, looked up, the tested form may be a part): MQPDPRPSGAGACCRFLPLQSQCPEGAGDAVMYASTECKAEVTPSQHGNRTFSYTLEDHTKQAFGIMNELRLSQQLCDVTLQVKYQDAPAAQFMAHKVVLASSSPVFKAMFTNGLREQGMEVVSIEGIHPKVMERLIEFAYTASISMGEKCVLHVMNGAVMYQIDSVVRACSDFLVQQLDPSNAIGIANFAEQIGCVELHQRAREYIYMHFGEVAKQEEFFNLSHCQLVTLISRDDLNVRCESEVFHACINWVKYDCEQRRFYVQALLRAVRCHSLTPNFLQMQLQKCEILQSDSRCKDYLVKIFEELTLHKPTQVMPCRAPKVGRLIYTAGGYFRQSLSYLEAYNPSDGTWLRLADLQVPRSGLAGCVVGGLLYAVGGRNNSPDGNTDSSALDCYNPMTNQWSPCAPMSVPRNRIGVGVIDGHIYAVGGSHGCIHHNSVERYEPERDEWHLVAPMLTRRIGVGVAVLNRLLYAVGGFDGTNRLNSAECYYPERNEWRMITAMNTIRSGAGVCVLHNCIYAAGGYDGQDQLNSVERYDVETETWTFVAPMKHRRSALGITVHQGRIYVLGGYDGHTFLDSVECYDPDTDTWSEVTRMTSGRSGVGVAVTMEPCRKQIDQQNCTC
CRFBP-R2 block = antagonists of CRF-BP/CRF-R2 complex, primary screen, cell-based, HEK293, calcium dye fluorescence, uHTS. CRF-induced calcium fluorescence. inhibition, % at 11.8 µM. 0.59% of 350,000 active. AID 588475, 2011;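 active = inhibition of the ligand-induced calcium signal above about 50% at the single tested concentration, limit read from the data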
C-LANA FP = inhibitors of KSHV C-LANA binding to DNA, primary screen, biochemical, fluorescence polarization, FAM-LBS DNA, MBP-C-LANA, single point; Kaposi's sarcoma herpesvirus LANA C-terminal domain (residues 932-1162) DNA binding; 0.078% of 340,000 active; inhibition, % at 9 µM;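 active = highest replicate inhibition at or above 60% at 9 µM, even if other replicates fall short; inactive = all replicates below 60% inhibition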;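 note: 0% = neutral control wells and 100% = 4 µM acridine orange control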
RTF Ca sens act = cardiac RTF calcium sensitivity activators, primary screen, biochemical, IANBD-TnC fluorescence, EC20 calcium | Troponin I, cardiac muscle (Homo sapiens) + Troponin T, cardiac muscle (Homo sapiens) + … | IANBD-labeled TnC RTF fluorescence at EC20 calcium; 0% EC20 calcium, 100% full calcium | AID 493008, 2010 | activation, % at 7.2 µM | 0.24% of 340,000 active;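 active = activation above the mean over all tested compounds plus 3 SD, cut at about 30% in these data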;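 note: rise in fluorescence read as greater calcium sensitivity of cardiac thin filaments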
Cardiac RTF inh = cardiac RTF calcium sensitivity inhibitors, primary screen, biochemical, IANBD-TnC fluorescence, EC70 calcium; Troponin I, cardiac muscle (Homo sapiens) + Troponin T, cardiac muscle (Homo sapiens) + …; IANBD-labeled cardiac RTF, Ca2+ fluorescence; inhibition, % at 7.15 µM; 0.12% of 340,000 active; AID 493244, 2011;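 active = inhibition above the mean inhibition of all tested compounds plus 3 SD, cut at about 17% in these data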;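 note: assay run at fixed EC70 calcium of 1.6 mM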
CRFBP-R2 agonist = agonists of CRF-BP/CRF-R2 complex, primary screen, cell-based, HEK293, calcium dye fluorescence, uHTS; CRF-binding protein / CRF receptor 2 complex (human); calcium dye fluorescence (FLIPR); percent of saturating CRF peptide response; activation, % at 13.2 µM; 0.46% of 350,000 active; AID 588473, 2011;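 active = activation of at least 50%, plus an integration ratio under a set limit after plate pattern correction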;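 note: plate controls were neutral control wells without compound for no effect and CRF at EC100 for full effect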
RTF inh confirm = cardiac RTF calcium sensitivity inhibitors, confirmation, biochemical, fluorescence readout; shares compounds with Cardiac RTF inh; reconstituted cardiac thin filaments; inhibition, % at 7.15 µM; 8% of 360 active; AID 504635, 2011; in the data active = inhibition above about 18%
Starred values were filed as active, the others as inactive; i = inactive; · = not tested or not shown; ! = repeats disagree.

SMILES | Keap1-Nrf2 PPI | CRFBP-R2 block | C-LANA FP | RTF Ca sens act | Cardiac RTF inh | CRFBP-R2 agonist | RTF inh confirm
c1cnc2c(c1)ccc1cccnc12 | -1.0 | 2.4 | -1.5 | 0.3 | 17.8*! | -1.1 | -6.9
COc1ccc(-c2nnc(SCc3c(C)noc3C)o2)cc1 | 5.4 | -3.3 | -0.9 | 0.3 | 18.2* | -1.6 | -3.6
CCc1nnc(NC(=O)OCc2ccccc2)s1 | -4.7 | -16.8 | -1.1 | 2.0 | 16.9* | -1.4 | -1.5
O=C(O)c1ccc(-n2cccc2/C=C2/NC(=O)N(c3ccccc3)C2=O)cc1 | 3.8 | 6.8 | 45.8 | -7.2 | 17.2* | 0.2 | 6.6
CCC1=C(NCc2ccccc2)COC1=O | · | -10.5 | · | · | · | -0.8 | ·
Nc1nc(-c2ccccc2)c(N=Nc2ccccc2Cl)s1 | -2.0 | 16.6 | 3.0 | 5.9 | 21.6* | -0.8 | 0.4
O=C(O)c1ccc(-n2cccc2/C=C2/SC(=O)N(CC(=O)N3CCCC3)C2=O)cc1 | 3.4 | 19.1 | 64.1* | -8.4 | 26.0* | 0.2 | 7.6
COC(=O)c1cc2oc(C)cc2n1CC(=O)N(C)c1ccccc1 | -2.0 | -1.4 | -0.3 | -2.2 | 17.1* | -0.2 | -3.0
COC(=O)Nc1ccc(S(=O)(=O)Nc2cc(C(F)(F)F)c[nH]c2=O)cc1 | 0.1 | -4.5 | 1.0 | -4.1 | -17.0 | -1.0 | ·
COc1cc(/C=C2\SC(=S)N(c3cccnc3)C2=O)ccc1O | 1.0 | -1.4 | -2.7 | -14.0 | 19.5* | 8.6 | -0.1
c1ccc2c(c1)ccc1ncccc12 | -4.4 | -0.9 | -0.8 | -5.1 | 18.2* | -1.2 | -4.0
O=c1c2c(n3nnnc3n1Cc1ccccc1)-c1ccccc1CC21CCCC1 | 2.3 | 6.9 | -1.2 | -1.0 | 5.5 | 1.6 | ·
Cc1cccc(NC(=O)CCSc2ccccn2)c1 | -3.3 | 2.8 | 1.2 | -0.8 | 18.0* | 0.7 | 0.0
COC(=O)c1sc(SC)nc1N | · | 3.6 | · | · | · | -1.4 | ·
O=C(Nc1ccc(F)cc1)Nc1ccc(N2CCCC2)c(S(=O)(=O)Nc2ccccc2Cl)c1 | -0.1 | -6.8 | 0.1 | 6.7 | -8.3 | -0.6 | ·
COCc1nnc(NC(=O)c2ccc(S(=O)(=O)N(CC(C)C)CC(C)C)cc2)o1 | -6.2 | 0.3 | 0.4 | -0.1 | 188.8* | -6.8 | -0.6
O=C(Cc1csc(-c2cccc(F)c2)n1)Nc1cccc(S(=O)(=O)NC2=NCCC2)c1 | · | 1.0 | · | · | · | -0.8 | ·
CCOC(=O)C1(CC2CC2)CCN(Cc2cn(C)c3ccccc23)CC1 | -0.5 | -68.4 | 2.0 | 0.5 | 17.0* | 1.1 | -7.1
COc1ccc(CCNC(=O)C2CCCN(S(=O)(=O)N3CC(C)CC(C)C3)C2)cc1OC (centres undefined) | -1.2 | -1.0 | 2.1 | 4.2 | -0.3 | -3.0 | ·
O=c1cc2oc3cc(O)c(O)cc3c(-c3ccccc3[N+](=O)[O-])c-2cc1O | 2.0 | 11.7 | 25.9 | -38.4 | 29.4* | 0.0 | 55.8*
O=C(Nc1ccc(N2CCOCC2)c(S(=O)(=O)Nc2ccccc2Cl)c1)c1ccc(F)cc1 | 0.4 | -12.3 | -0.1 | -9.2 | 23.9* | 18.7 | 1.1
CN1CCCC(CN2c3ccccc3Sc3ccccc32)C1 (centres undefined) | 0.4 | -31.4 | 0.3 | -5.2 | 24.1* | -1.9 | -2.4
Cc1noc(C)c1NC(=O)N(C)C[C@H]1Oc2c(NC(=O)c3ccncc3)cccc2C(=O)N([C@H](C)CO)C[C@@H]1C | 7.6 | -3.3 | -3.9 | -6.1 | -7.2 | 0.5 | ·
COc1cc(C2NC(=O)N(C)C3=C2C(=O)CCC3)cc(OC)c1OC (centres undefined) | -4.1 | -6.4 | 0.1 | 6.4 | 4.5 | 2.1 | ·
CC(Sc1nc(=O)cc(N)n1CCc1ccccc1)C(=O)NCc1ccccc1 (centres undefined) | 0.3 | -0.1 | -1.2 | -3.5 | 18.8* | -0.9 | -0.9
SMILES | Keap1-Nrf2 PPI | CRFBP-R2 block | C-LANA FP | RTF Ca sens act | Cardiac RTF inh | CRFBP-R2 agonist | RTF inh confirm
CCOc1ccc(N(Cc2nnc3n2CCCCC3)C(=O)Nc2cccc(C)c2)cc1 | 1.7 | -15.1 | -4.1 | 6.1 | -10.4 | -0.4 | ·
CC(c1n[nH]c(=S)n1-c1ccc(Cl)cc1)N(C)C (centres undefined) | -1.7 | -2.6 | 1.0 | 3.1 | 5.9 | 3.4 | ·
COc1ccc(N2CCN(C(=O)CNC(=O)c3nn(-c4ccc(OC)cc4)c(=O)c4ccccc34)CC2)cc1 | 2.0 | 7.0 | 1.9 | 2.9 | 7.8 | -0.4 | ·
CCCCCCCNC1=CC(=O)CC(c2ccccc2)C1 (centres undefined) | -3.9 | 14.5 | -1.0 | 4.6 | 2.0 | -3.0 | ·
CSCC[C@H](NC(=O)c1ccc(Cl)c([N+](=O)[O-])c1)c1nc2ccccc2[nH]1 | -1.5 | 17.9 | 1.6 | -9.5 | 14.3 | -3.0 | ·
O=C(NC1=C(Nc2ccc(Cl)cc2)C(=O)c2ccccc2C1=O)c1ccccc1 | -2.6 | -27.0 | 0.9 | 4.2 | 10.2 | -4.5 | ·
CCN1C(=O)/C(=C\C=C2/C=CC=CN2CC)SC1=S | -5.4 | 10.9 | -6.2 | 17.1 | -14.0 | -2.9 | ·
COc1ccc(CNC(=O)CCCCCNc2nc(=S)[nH]c3ccccc23)cc1 | -1.4 | -4.5 | 0.7 | 3.4 | 18.2* | -1.9 | -5.5
CCn1c(SCC(=O)NNC(=O)c2ccc(C)cc2)nnc1C(C)C | -2.2 | 17.2 | 1.2 | 5.0 | 0.8 | -0.5 | ·
O=C(NNC(=O)C12CC3CC(CC(C3)C1)C2)c1ccncc1 | -5.9 | 7.7 | 0.0 | 4.9 | -16.9 | 1.9 | ·
Cc1cnc(NC2=NCCC2)s1 | -1.6 | -3.0 | 1.2 | -8.6 | 45.5* | 4.0 | -3.4
COCCN1CCN(Cc2nc(C3(c4ccc(C)cc4)CCCC3)no2)CC1 | -2.3 | -24.9 | 0.3 | -0.5 | 19.4* | 0.3 | -1.5
CCC(Oc1ccccc1)C(=O)Nc1nnc(S(=O)(=O)N2CCCCC2)s1 (centres undefined) | 1.6 | -6.9 | · | -1.6 | 17.6* | 5.4 | -4.0
Cc1ccc(-c2csc(NC(=O)c3cccc(C)c3)c2C(=O)O)cc1 | -3.0 | 27.9 | -0.1 | 11.4 | -5.2 | -0.2 | ·
Cc1ccc(S(=O)(=O)Nc2ccc(C(=O)NC3CC3)cc2)cc1 | 0.3 | 3.0 | 0.8 | -1.7 | -3.2 | 1.0 | ·
CCN1CCN(C(=O)c2cc3ccc(OC)cc3[nH]2)CC1 | -3.1 | 17.3 | -6.1 | 3.6 | -3.7 | 5.6 | ·

Screening results from PubChem.
